# Data: the supplement of paper PMC8728848
# Only a selection was taken, and the strongest signals are over-represented in it overall.
# Key:
# Test in all cases: glycan array binding signal (z-score within array); higher = stronger binding
# Settings in all cases: glycan notation: IUPAC condensed, linker removed
# Gal3S6S(b1-4)GlcNAc = target: Gal3S6S(b1-4)GlcNAc
# Summary of the method: (§1)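 Glycan array binding is given as a within-array Z-score, which can be read as non-binding when negative. The arrays, 3228 of them, came from the Consortium for Functional Glycomics database and were retained only where the protein sequence was available. Z-scores were averaged across arrays of the same protein sequence at different concentrations or buffers and across linkers.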
# GalNAc(a1-3)GalNAc = target: GalNAc(a1-3)GalNAc
# Summary of the method: as §1
# GalNAc(b1-4)Gal(b1-4)Glc = target: GalNAc(b1-4)Gal(b1-4)Glc
# Summary of the method: as §1
# GalNAc3S(b1-4)GlcNAc = target: GalNAc3S(b1-4)GlcNAc
# Summary of the method: as §1
# GalNAc3S(b1-4)GlcNAc3S = target: GalNAc3S(b1-4)GlcNAc3S
# Summary of the method: as §1
# [1] = target: GalNAc3S(b1-4)[Fuc(a1-3)]GlcNAc
# Summary of the method: as §1
# [2] = target: GlcNAc(a1-4)Gal(b1-4)GlcNAc(b1-3)Gal(b1-4)GlcNAc
# Summary of the method: as §1
# [3] = target: GlcNAc(a1-4)Gal(b1-4)GlcNAc(b1-3)Gal(b1-4)[Fuc(a1-3)]GlcNAc(b1-3)Gal(b1-4)[Fuc(a1-3)]GlcNAc
# Summary of the method: as §1
# [4] = target: GlcNAc(b1-2)Man(a1-3)[GlcNAc(b1-2)Man(a1-6)]Man(b1-4)GlcNAc(b1-4)GlcNAc
# Summary of the method: as §1
# [5] = target: GlcNAc(b1-2)[GlcNAc(b1-4)]Man(a1-3)[GlcNAc(b1-2)Man(a1-6)]Man(b1-4)GlcNAc(b1-4)GlcNAc
# Summary of the method: as §1
# GlcNAc(b1-3)Gal = target: GlcNAc(b1-3)Gal
# Summary of the method: as §1
# [6] = target: GlcNAc(b1-3)Gal(b1-4)GlcNAc(b1-2)Man(a1-3)[GlcNAc(b1-3)Gal(b1-4)GlcNAc(b1-2)Man(a1-6)]Man(b1-4)GlcNAc(b1-4)[Fuc(a1-6)]GlcNAc
# Summary of the method: as §1
# [7] = target: GlcNAc6S(b1-3)Gal(b1-4)GlcNAc
# Summary of the method: as §1
# Kdn(a2-3)Gal(b1-3)GalNAc = target: Kdn(a2-3)Gal(b1-3)GalNAc
# Summary of the method: as §1
# [8] = target: Man(a1-2)Man(a1-3)[Man(a1-2)Man(a1-6)]Man(a1-6)[Man(a1-3)[Man(a1-6)]Man(a1-6)]Man(b1-4)GlcNAc(b1-4)GlcNAc
# Summary of the method: as §1
# [9] = target: Man(a1-2)Man(a1-3)[Man(a1-6)]Man(a1-6)[Man(a1-2)Man(a1-3)]Man(b1-4)GlcNAc(b1-4)GlcNAc
# Summary of the method: as §1
# [10] = target: Man(a1-2)Man(a1-6)[Man(a1-3)]Man(a1-6)[Man(a1-2)Man(a1-2)Man(a1-3)]Man
# Summary of the method: as §1
# [11] = target: Man(a1-2)Man(a1-6)[Man(a1-3)]Man(a1-6)[Man(a1-2)Man(a1-2)Man(a1-3)]Man(b1-4)GlcNAc(b1-4)GlcNAc
# Summary of the method: as §1
# [12] = target: Man(a1-3)[Man(a1-6)]Man(a1-6)[Man(a1-2)Man(a1-3)]Man(b1-4)GlcNAc(b1-4)GlcNAc
# Summary of the method: as §1
# [13] = target: Man(a1-3)[Man(a1-6)]Man(a1-6)[Man(a1-3)]Man(b1-4)GlcNAc(b1-4)GlcNAc
# Summary of the method: as §1
# [14] = target: Man(a1-3)[Man(a1-6)]Man(b1-4)GlcNAc(b1-4)GlcNAc
# Summary of the method: as §1
# [15] = target: Neu5Ac(a2-3)Gal(b1-3)GlcNAc(b1-3)Gal(b1-3)GlcNAc
# Summary of the method: as §1
# [16] = target: Neu5Ac(a2-3)Gal(b1-3)[Fuc(a1-4)]GlcNAc
# Summary of the method: as §1
# [17] = target: Neu5Ac(a2-3)Gal(b1-3)[Fuc(a1-4)]GlcNAc(b1-3)Gal(b1-4)[Fuc(a1-3)]GlcNAc
# Summary of the method: as §1
# [18] = target: Neu5Ac(a2-3)Gal(b1-3)[Neu5Ac(a2-3)Gal(b1-4)]GlcNAc
# Summary of the method: as §1
# [19] = target: Neu5Ac(a2-6)Gal(b1-4)GlcNAc(b1-2)Man(a1-3)[GlcNAc(b1-2)Man(a1-6)]Man(b1-4)GlcNAc(b1-4)GlcNAc
# Summary of the method: as §1
# [20] = target: Neu5Ac(a2-6)Gal(b1-4)GlcNAc(b1-2)Man(a1-3)[Neu5Ac(a2-6)Gal(b1-4)GlcNAc(b1-2)Man(a1-6)]Man(b1-4)GlcNAc(b1-4)[Fuc(a1-6)]GlcNAc
# Summary of the method: as §1
# [21] = target: Neu5Gc(a2-8)Neu5Gc(a2-3)Gal(b1-4)GlcNAc
# Summary of the method: as §1
# [22] = target: Neu5Gc(a2-8)Neu5Gc(a2-3)Gal(b1-4)GlcNAc(b1-3)Gal(b1-4)GlcNAc
# Summary of the method: as §1
# [23] = target: Neu5Gc(a2-8)Neu5Gc(a2-6)Gal(b1-4)GlcNAc
# Summary of the method: as §1
# [24] = target: Neu5Gc(b2-6)Gal(b1-4)GlcNAc
# Summary of the method: as §1
binder,measurement,setting,value
AMA (Arum maculatun) (protein) MAKLLLLLLLPAIVGLAVPRSAAAVGSNYMLSGETLNTDGRLTNGELTLIMQVDCNLVLYHGGWQSNTANNGRDCKLTLTDFGELVIKSGTGSTVWSSGSKQSMKGNYAAVVHPEGRLVIYGPSVFKINPSGAGLNGLPLRNIPLTNNMLFSGQVLYGDGTLSARNHKLVMQGDCNMVLYGGKYGWQSNTHGNGKYCFAMLTHKGELVIRDDDFKSVWSSKSSSKQGDYVFILQDDSLAIIYGPAVFSTGSKKMISMVTN,glycan array binding signal (z-score),Gal3S6S(b1-4)GlcNAc,-0.213
same,glycan array binding signal (z-score),GalNAc(a1-3)GalNAc,-0.209
same,glycan array binding signal (z-score),GalNAc(b1-4)Gal(b1-4)Glc,-0.203
same,glycan array binding signal (z-score),GalNAc3S(b1-4)GlcNAc,-0.22
same,glycan array binding signal (z-score),GalNAc3S(b1-4)GlcNAc3S,-0.217
same,glycan array binding signal (z-score),[1],-0.216
same,glycan array binding signal (z-score),[2],-0.205
same,glycan array binding signal (z-score),[3],-0.201
same,glycan array binding signal (z-score),[4],6.01
same,glycan array binding signal (z-score),[5],7.69
same,glycan array binding signal (z-score),GlcNAc(b1-3)Gal,-0.211
same,glycan array binding signal (z-score),[6],2.21
same,glycan array binding signal (z-score),[7],-0.202
same,glycan array binding signal (z-score),Kdn(a2-3)Gal(b1-3)GalNAc,-0.207
same,glycan array binding signal (z-score),[8],3.87
same,glycan array binding signal (z-score),[9],3.3
same,glycan array binding signal (z-score),[10],-0.213
same,glycan array binding signal (z-score),[11],4.91
same,glycan array binding signal (z-score),[12],8.56
same,glycan array binding signal (z-score),[13],4.09
same,glycan array binding signal (z-score),[14],3.64
same,glycan array binding signal (z-score),[15],-0.204
same,glycan array binding signal (z-score),[16],-0.218
same,glycan array binding signal (z-score),[17],-0.226
same,glycan array binding signal (z-score),[18],0.441
same,glycan array binding signal (z-score),[19],0.845
same,glycan array binding signal (z-score),[20],0.863
same,glycan array binding signal (z-score),[21],-0.22
same,glycan array binding signal (z-score),[22],-0.215
same,glycan array binding signal (z-score),[23],-0.211
same,glycan array binding signal (z-score),[24],-0.21
